Source: ChEMBL document CHEMBL3433997, “St. Jude Leishmania screening dataset” (2016)

The molecules below were run against Glucose transporter (Leishmania mexicana) (UniProt O61059) (assay: ST_JUDE_LEISH: Cytotoxicity at 2uM final concentration against transgenic Leishmania Mexicana promastigotes LmGT2 that are glucose transport deficient and complemented with the L. Mexicana glucose transporter 2. Activity is measured by DNA content using SYBR green in vitro).
Assay type: functional

Compared with `O=C(CCNc1ccnc(NCC2CCCCC2)n1)Nc1ccccc1`, `Cc1nc(-c2cccc(Nc3nccc(NCC(O)c4ccccc4)n3)c2)cs1` (centres undefined) is lower in inhibition: 3.46% for the first, 2.14% for the second.

Going from `CN1CC[C@@H](Oc2cc(C(=O)NCc3ccc(Cl)c(Cl)c3)ccc2C(F)(F)F)C1` to `COc1ccc2nccc([C@@H](O)CN3CCC(NC(=O)c4ccc(Cl)c([N+](=O)[O-])c4)CC3)c2c1`, the inhibition falls from 0.48% to 0%.

Compared with `CC(C)n1ncc2c(C(=O)N3CCCCCC3)cc(-c3ccccc3)nc21`, `N=C1N=C(N)NC2(CCCCC2)N1OCCCOc1cccc2ccccc12` is higher in inhibition: -5.3% for the first, 37.9% for the second.

Compared with `CN1CCN(c2cc(NC(=O)Nc3ccc(-c4ccncc4)c(Cl)c3)ccc2Br)CC1`, `O=C(NCC(c1ccc(C(F)(F)F)cc1)N1CCCC1)c1cc(-c2ccncc2)c(-c2cccc(O)c2)o1` (centres undefined) is lower in inhibition: 10.5% for the first, -0.08% for the second.

Going from `c1ccc(-c2nc(Nc3nc4ccccc4[nH]3)[nH]c2-c2ccccc2)cc1` to `O=C(Nc1cccc(-c2ccc(-c3nc4ccccc4[nH]3)cc2)c1)c1cnn2cccnc12`, the inhibition falls from 4.43% to -0.33%.

First: Cc1noc(C)c1-c1cccc(CNCc2cccc(-c3ccc(-c4nc5ccccc5[nH]4)s3)c2)c1
Second: CS(=O)(=O)NCCCNCc1cccc(-c2csc(-c3nc4ccccc4[nH]3)c2)c1
The inhibition of the first is higher: 7.45% for the first, -0.84% for the second.

Compared with `COc1ccc(-c2cccc(NC(=O)c3ccc(Cl)cc3)c2)cc1CN1CCNCC1`, `COC(=O)c1ccc2nc(-c3ccc(C(=O)NC4CCN(Cc5ccccc5)CC4)s3)[nH]c2c1` is higher in inhibition: -0.7% for the first, 8.06% for the second.

First: N=C(N)Nc1nc(-c2ccc(NCc3ccc(CNc4cccc(-c5csc(NC(=N)N)n5)c4)cc3)cc2)cs1
Second: CC(=O)Nc1nc(C(=O)Nc2ccc(-c3cccc(-c4nc5cc(F)ccc5[nH]4)c3)cc2)cs1
The inhibition of the first is lower: 1.12% for the first, 3.35% for the second.

First: CC(=O)c1sc(NC(=O)Nc2ccc(C)cc2C)nc1C
Second: COc1ccccc1NC(=O)Nc1ccc(-c2ccc(-c3nc4cccc(C)c4[nH]3)s2)cc1
The inhibition of the first is higher: 3.63% for the first, 1.64% for the second.

First: O=C(/C=C/c1ccc(Cl)c(Cl)c1)NCCCCCN1CCC(NC(=O)Nc2ccc([N+](=O)[O-])cc2)CC1
Second: O=C(NCCCN1CCC(N2CCCCC2)CC1)C1=Cc2cc(Br)ccc2OC1
The inhibition of the first is lower: -0.43% for the first, 0.26% for the second.

Going from `Nc1nc(N)c(-c2ccccc2)c(=O)[nH]1` to `COc1ccc2nc(-c3ccccc3)cc(N/N=C/c3ccc([N+](=O)[O-])o3)c2c1`, the inhibition rises from 1.16% to 10.3%.

Going from `COc1ccc(CNc2ccnc(-n3cnc4cc(C)c(C)cc43)n2)cc1Cl` to `CCOCCCNc1nc2cc(OC)c(OC)cc2c2nc(-c3ccccc3)nn12`, the inhibition falls from 2.53% to -2.64%.

Going from `CCCCCCCCn1ccc(=N)cc1` to `CCCOc1ccc2ccccc2c1CNCCCCCCNCc1c(OCCC)ccc2ccccc12`, the inhibition falls from 0.3% to -1.19%.

Compared with `Cc1cccc2nc(-c3ccc(-c4ccc(CN5CCN(c6ccc(C#N)cn6)CC5)cc4)s3)[nH]c12`, `N#Cc1ccc(N2CCN(Cc3ccc(-c4ccc(-c5nc6cc(C(F)(F)F)ccc6[nH]5)cc4)cc3)CC2)nc1` is higher in inhibition: -0.38% for the first, 1.55% for the second.

Compared with `CCCN(CCC)CCCCC(C)Nc1c2ccc(Cl)cc2nc2ccc(OC)cc12` (centres undefined), `N=C(N)Nc1ccc(OCCCCCOc2ccc(NC(=N)N)c(Cl)c2)cc1Cl` is lower in inhibition: 9.34% for the first, -2.62% for the second.

First: Cc1[nH]c(C)c(-c2ccc(-c3ccc(Cl)cc3)nc2)c(=O)c1Cl
Second: Cc1[nH]c2ccc(-c3ccc(N(C)C)cc3)cc2c(=O)c1Cl
The inhibition of the first is lower: -0.19% for the first, 2.73% for the second.

Compared with `N=C(N)NN=CC(=O)Nc1ccc(C(F)(F)F)cc1`, `CC1CCN(Cc2c(O)ccc3c(O)c(-c4nc5ccccc5s4)c(=N)oc23)CC1` is lower in inhibition: 3.39% for the first, -0.56% for the second.

Going from `Cc1sc2cc(Cl)cc(Cl)c2c1S(=O)(=O)Nc1ccc2nccc(N3CCNCC3)c2c1` to `CS(=O)(=O)c1cccc(-c2cnc(N)c3cc(-c4ccc(F)cc4)ccc23)c1`, the inhibition rises from -0.24% to 1.35%.

First: CN1CCN(CCCN(Cc2cccc(-c3ccc(CNCc4ccc5c(c4)OCO5)cc3)c2)C(=O)CCC2CCCC2)CC1
Second: CN1CCN(Cc2ccc(-c3ccc4c(Nc5ccc(Oc6ccccc6)cc5)ccnc4c3)o2)CC1
The inhibition of the first is higher: 34.4% for the first, 0.49% for the second.

`COc1ccc(OC)c(CC2c3ccc(Br)c(O)c3CCN2C)c1` (centres undefined) was tested, and the inhibition was 2.33%.
